# From PubChem BioAssay AID493008 (The Scripps Research Institute Molecular Screening Center, 2010)
# The whole screen tested about 340,000 compounds, of which about 800 (0.24%) were called active. The entries come from a sample that favours actives as a whole. Values without a mark were called inactive.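 How the source made its calls: active means activation above the mean over all tested compounds plus 3 SD (cut at about 30% in these data); inactive means the rest.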
# Target: Troponin I, cardiac muscle (Homo sapiens) + Troponin T, cardiac muscle (Homo sapiens) + Troponin C, slow skeletal and cardiac muscles (Homo sapiens) (UniProt P19429+P45379+P63316)
# Experiment: calcium sensitizers of cardiac thin filaments – biochemical, IANBD-TnC fluorescence, EC20 calcium, primary screen (AID 493008);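 further: rise in fluorescence read as greater calcium sensitivity of cardiac thin filaments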
# Conditions: IANBD-labeled TnC RTF fluorescence at EC20 calcium; at 7.2 µM; hits give high values; 0% EC20 calcium, 100% full calcium
row,SMILES,activation
1,CN1CCNC(=O)C1CC(=O)NCCC1=CCCCC1 (configuration not stated),9.88%
2,CC1CCCC(C)N1C(=O)CN1CCN(c2nc(-c3ccc(F)cc3)cs2)CC1 (configuration not stated),-5.89%
3,COC(=O)C[n+]1cccc2ccccc21,58.3% (active)
4,CCOC(=O)c1ccc(N=C2SC(C(=O)NC)CC(=O)N2CCc2ccccc2)cc1 (configuration not stated),2.1%
5,CC1=C(C(=O)OCc2ccccc2)C(c2ccco2)n2ncnc2N1 (configuration not stated),8.65%
6,CCOC(=O)c1cc2n(c1N)-c1ccccc1C2=O,40.9% (active)
7,CC1(C)CN(c2ccc(-c3ccnc4ncnn34)cc2)C1=O,2.76%
8,O=S(=O)(c1cccc(-c2cn3ccccc3n2)c1)N1CCCC1,-1.73%
9,N#C/C(=C/c1ccc(N2CCOCC2)o1)C(=O)N1CCOCC1,64.8% (active)
10,NC(=O)c1ccc(NC(=O)COC(=O)c2c3c(nc4ccccc24)/C(=C\c2ccc4c(c2)OCO4)CCC3)cc1,514% (active)
11,CCn1cc(C(=O)N2CC=C(c3ccccc3)CC2)c(=O)c2ccc(C)nc21,-3.54%
12,O=C(NC(=S)N1CCc2ccccc21)c1ccco1,-3.2%
13,O=C(/C=C(O)/C=C/c1ccc(O)cc1)/C=C/c1ccc(O)cc1,40.2% (active)
14,CCN1CC=C2C(C#N)=C(N)C(C#N)(C#N)[C@H](c3ccoc3)[C@H]2C1,62% (active)
15,Nc1nc(SCC(=O)N2CCN(S(=O)(=O)c3ccc(Cl)cc3)CC2)n[nH]1,11.6%
16,CCOC(=O)C1=C(C)NC2=C(C(=O)CC(C)(C)C2)C1c1ccsc1 (configuration not stated),8.26%
17,COc1ccc(C(=O)Nc2ccc(-n3nncc3C(C)(C)C)cc2)cc1,-5.43%
18,CCOc1ccc(-n2cnnn2)cc1S(=O)(=O)N1CCC(C)CC1C (configuration not stated),-1.75%
19,C=CCC[C@@H](Cc1ccc(F)cc1)C(=O)OC[C@H](Cc1c[nH]c2ccccc12)NC(=O)[C@@H](CC=C)CC(=O)N(CCO)Cc1ccccc1,-0.54%
20,Cc1ccc2oc(=O)ccc2c1,-3.77%
21,CN(c1ccccc1)S(=O)(=O)c1ccc(NC(=O)COc2ccccc2)cc1,0.63%
22,Cc1ccc(-c2noc(C3CCCN(C(=O)c4cccc(Cl)c4)C3)n2)o1 (configuration not stated),-2.07%
23,Cc1c(CCC(=O)O)c(=O)oc2cc3occ(-c4ccccc4)c3cc12,5.11%
24,COc1ccc(C(=O)Oc2ccc(-c3nnco3)cc2)cc1S(=O)(=O)N1CCOCC1,5.67%
25,COc1ccccc1C(=O)Nc1nc2nc(-c3ccccc3)cc(=O)n2[nH]1,5.39%
26,Cc1nc([N+](=O)[O-])cn1CC(=O)Nc1ccc(Cl)cc1,0.6%
27,Cc1cccc2cc3c(N)c(C(=O)N4CCCc5ccccc54)sc3nc12,44.8% (active)
